# Compound activity from PubChem BioAssay.
# This is one part of a sample in which hits are shown more often than they occur.
# LmPK inhibitor: qHTS Assay for Inhibitors of Leishmania Mexicana Pyruvate Kinase (LmPK); Q27686; purified LmPK, Kinase-Glo ATP luminescence, 1 h; Potency, µM (doses to about 57.5 µM), inactives show at the highest dose activity change, negative = inhibition, most hits filed as inhibitors; 290,000 compounds, 0.37% hits; AID 1721, 2009; further: potency means the concentration at half of the fitted maximal effect; on the % scale 0 is the no-effect control and ±100 the full control effect
#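 Purified LmPK (0.1 nM) with 0.5 mM PEP and 0.1 mM ADP in imidazole buffer pH 7.2 with MgCl2/KCl, 1 h at room temperature. ATP formed was read by luciferase luminescence and normalized to no-enzyme and uninhibited controls.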
# Shiga toxin inh: A qHTS for Small Molecule Inhibitors of Shiga Toxin; 290,000 compounds, 9.2% hits; Vero cells, Shiga toxin protein synthesis inhibition reporter; inhibition, % at 38.7 µM; in the data active means inhibition mostly above about 28%, no sharp cut-off; inactive means mostly below about 43%; further: 0% is about no effect
# Cycloheximide cs: Cycloheximide Counterscreen for Small Molecule Inhibitors of Shiga Toxin | cell reporter, cycloheximide protein synthesis inhibition counterscreen | max response, % | 300,000 compounds, 12% hits; in the data active means max response mostly above about 13%, no sharp cut-off; inactive means mostly below about 14%; further: read at 38.3 µM for the half of the compounds with a filed dose; 0% is about no effect
# FBPA Giardia inh: qHTS Assay for Inhibitors of Fructose-1,6-bisphosphate Aldolase from Giardia Lamblia; purified Giardia FBPA; Potency, µM (top dose mostly 59.6 µM), without a hit: at the top dose activity, negative = inhibition, most hits filed as inhibitors; 290,000 compounds, 0.71% hits; AID 2451, 2010; further: potency means the concentration at half of the fitted maximal effect; on the % scale 0 is the no-effect control and ±100 the full control effect; nearly all actives have a fitted effect of over 55% in size
# Target sequence (A8B2U2 whole entry, looked up): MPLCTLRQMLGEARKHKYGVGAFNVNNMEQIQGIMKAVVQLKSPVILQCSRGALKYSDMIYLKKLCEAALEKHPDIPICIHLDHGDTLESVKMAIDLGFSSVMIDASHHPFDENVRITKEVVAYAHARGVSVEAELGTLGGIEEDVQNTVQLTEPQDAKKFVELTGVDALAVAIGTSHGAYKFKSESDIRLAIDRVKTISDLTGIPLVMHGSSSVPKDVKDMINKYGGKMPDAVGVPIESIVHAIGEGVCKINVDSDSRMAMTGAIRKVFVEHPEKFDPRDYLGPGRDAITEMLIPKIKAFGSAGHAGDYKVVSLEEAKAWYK
#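 40 nM FBPA preincubated 10 min at RT with compound (up to 57.5 uM final), then substrate plus GAPDH/TPI/NAD/arsenate coupling and diaphorase/resazurin added. Fluorescence read after 20 min at RT, 525/598 nm.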
# RE007 growth inh: qHTS Assay for Inhibitors of the HIV-1 protein Vpr; Potency, µM (series often up to 92.2 µM), for inactives: at the highest dose activity change, negative = less growth, hits mostly inhibitors; S. pombe RE007 Vpr strain, BacTiter-Glo ATP luminescence, 24 h; 360,000 compounds, 0.21% hits; active means well fitted falling curve with a large enough effect; inconclusive means small, poorly fitted or top-dose-only effect; inactive means no such curve, though single readings can be large or run the other way; further: potency means the concentration at half of the fitted maximal effect; on the % scale 0 is the no-effect control and ±100 the full control effect; nearly all actives have a fitted effect of over 50% in size
#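 Fission yeast RE007 carrying one integrated HIV-1 vpr copy, seeded at OD 0.01 in PMG+AL medium with 23 nL pinned compound. Grown 24 h at 30 degrees; viability read by BacTiter-Glo luminescence after 5 min.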
# TbPYK inhibitor: qHTS of Trypanosoma Brucei Inhibitors; pyruvate kinase (Trypanosoma brucei), Q57TT1; TbPYK enzyme, Kinase-Glo Plus ATP luminescence, 45 min; 410,000 compounds, 0.12% hits; Potency, µM (series often up to 76.8 µM), inactives show at the highest dose activity, negative = inhibition, usual class: inhibitors; further: potency means the concentration at half of the fitted maximal effect; on the % scale 0 is the no-effect control and ±100 the full control effect; nearly all actives have a fitted effect of over 50% in size
#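 Glycolytic pyruvate kinase of T. brucei was incubated with substrate, test compound and 130 uM ADP for 45 minutes at room temperature. Luminescent Kinase-Glo Plus signal was measured after 10 minutes.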
# Active calls of the source: *; ? = inconclusive; / = not tested or not shown; [ ] = another dose, or the depositor's remark. Unless noted, the call rests on the fitted dose curve; in most records, active means well fitted curve in the direction sought with a large enough effect; inconclusive means small, poorly fitted or top-dose-only effect, or another doubt; inactive means no such curve, though single readings can be large; an effect the other way counts as inactive or inconclusive.
SMILES,LmPK inhibitor,Shiga toxin inh,Cycloheximide cs,FBPA Giardia inh,RE007 growth inh,TbPYK inhibitor
O=C(NC1CCCCC1)c1cc2c(Cl)nc3ccccc3c2s1,/,/,/,/,/,3.4%
Cc1ccc(Nc2nc(N)c([N+](=O)[O-])c(NCc3ccco3)n2)cc1,1.6%,54.6*,33.8*,-0.1%,8.4%,-16.2%
CN(Cc1cccs1)C(=O)CSc1nc2ccccc2[nH]1,2.3%,122.5*,47.3*,-3.6%,-4.6%,2.6%
CCc1ccc(C2CC(c3ccco3)=NN2S(C)(=O)=O)cc1 (centres undefined),12.6µM*,82.8*,45.4*,2.6%,-22.8%,-11.6%
C#CCN(CC=C)C(=O)c1ccc(OC2CCN(S(=O)(=O)N(C)C)CC2)cc1,6.7%,62.3*,36.7*,-3.7%,6.6%,1.6%
Cc1cc(Cl)ccc1OCC(=O)NCc1ccncc1,0.2%,55.5,30.6,/,-13.7%,7.7%
O=C(CNC(=O)c1ccc(Cl)cc1Cl)OCc1nc2ccccc2s1,-1.6%,70.2,2.0,5.2%,-11.2%,-0.6%
COc1cc(NS(=O)(=O)c2ccc(C)cc2)c2ncccc2c1,3.7%,-12.4,6.2,?,-4.1%,5.0%
CCOc1ccc(-n2c(-c3ccc(Br)cc3)cc3c2CC(C)(C)CC3=O)cc1,/,/,/,/,/,-0.1%
C/C(=N\NC(=O)c1ccc(F)cc1)c1ccc(NC(=O)Cc2ccccc2)cc1,-10.4%,90.4*,41.3*,/,1.1%,-0.5%
C=C(C)CSc1nc2ccccc2[nH]1,-14.2%,59.5*,28.6*,-14.5%,-12.0%,-4.5%
Clc1ccc(-c2cnc3ccccc3n2)cc1,-14.4%,67.0*,66.9*,-0.4%,-15.7%,-5.6%
O=C(CSc1nc2ccsc2c(=O)n1Cc1ccccc1F)NCc1ccccc1Cl,/,/,/,/,/,-2.8%
Cn1c(=NC(=O)C(C)(C)C)sc2cccc(F)c21,-17.8%,57.9*,12.9,4.6%,?,0.3%
Cc1cccc(C(=O)OCC(=O)NC(=O)NC2CCCCC2)c1,/,/,/,/,-7.6%,-7.2%
O=C(NCC(c1cccnc1)N1CCc2ccccc21)c1cccc(Br)c1 (centres undefined),/,/,/,/,/,3.8%
COc1ccc(C(=O)CNc2ccc3ccccc3c2)cc1,2.9%,79.3*,30.9*,-20.9%,-4.5%,-4.3%
Cc1ccc(S(=O)(=O)c2cn(Cc3ccccc3)c3cc(N4CCOCC4)c(F)cc3c2=O)cc1,/,/,/,/,/,0.6%
O=C(Nc1ccc(NC(=O)c2cccc([N+](=O)[O-])c2)cc1)c1cccc([N+](=O)[O-])c1,10.7%,/,30.3*,-0.7%,-16.2%,-0.5%
Cc1cc2c(Nc3ccccc3)ncnc2s1,-4.8%,21.0,2.9,-13.4%,-24.6%,2.8%
CCc1ccc(-c2cc(C)no2)cc1S(=O)(=O)NCc1ccc(OC)cc1,/,/,/,/,/,-0.8%[15.4 µM]
CN(C)c1oc(COc2ccccc2F)nc1C#N,-4.1%,59.0*,29.2*,4.0%,-2.0%,2.3%
c1ccc(-n2ncc3c(N4CCC5(CC4)OCCO5)ncnc32)cc1,0.3%,60.2,19.1,2.1%,-16.7%,0.0%
Cc1ccc(-c2nc(-c3ccccn3)no2)cc1[N+](=O)[O-],14.1µM*,54.7*,37.0*,2.0%,?,7.5%
COC(=O)c1ccc(COc2ccccc2OC)o1,-2.4%,23.1,11.9,10.1%,3.5%,0.0%
Cc1ccc(Cc2nc3ccccc3nc2SCC(=O)NCc2ccccc2Cl)cc1,/,/,/,/,/,-4.9%
Cc1nc2ccccc2nc(C)c1=NOCc1ccccc1Cl,1.8%,85.5*,39.4*,-6.1%,1.6%,-0.3%
